Laboratory results from ChEMBL document CHEMBL3988442, “University of Dundee, Small-Polar-MMV Screening Library” (2021).
For some assays here: Entries with a potency or affinity are not part of this list.

What was measured:
Design in all cases: scale not given: direction of the effect not stated beside the values
[1] = molecular target: Protein translocase subunit SecA (Escherichia coli (strain K12)) (UniProt P10408); test: Assay to Identify E. coli SecA ATPase Inhibitors; assay type: functional; settings: 30 µM
Protein translocase subunit SecA (Escherichia coli (strain K12)), sequence (P10408 whole entry): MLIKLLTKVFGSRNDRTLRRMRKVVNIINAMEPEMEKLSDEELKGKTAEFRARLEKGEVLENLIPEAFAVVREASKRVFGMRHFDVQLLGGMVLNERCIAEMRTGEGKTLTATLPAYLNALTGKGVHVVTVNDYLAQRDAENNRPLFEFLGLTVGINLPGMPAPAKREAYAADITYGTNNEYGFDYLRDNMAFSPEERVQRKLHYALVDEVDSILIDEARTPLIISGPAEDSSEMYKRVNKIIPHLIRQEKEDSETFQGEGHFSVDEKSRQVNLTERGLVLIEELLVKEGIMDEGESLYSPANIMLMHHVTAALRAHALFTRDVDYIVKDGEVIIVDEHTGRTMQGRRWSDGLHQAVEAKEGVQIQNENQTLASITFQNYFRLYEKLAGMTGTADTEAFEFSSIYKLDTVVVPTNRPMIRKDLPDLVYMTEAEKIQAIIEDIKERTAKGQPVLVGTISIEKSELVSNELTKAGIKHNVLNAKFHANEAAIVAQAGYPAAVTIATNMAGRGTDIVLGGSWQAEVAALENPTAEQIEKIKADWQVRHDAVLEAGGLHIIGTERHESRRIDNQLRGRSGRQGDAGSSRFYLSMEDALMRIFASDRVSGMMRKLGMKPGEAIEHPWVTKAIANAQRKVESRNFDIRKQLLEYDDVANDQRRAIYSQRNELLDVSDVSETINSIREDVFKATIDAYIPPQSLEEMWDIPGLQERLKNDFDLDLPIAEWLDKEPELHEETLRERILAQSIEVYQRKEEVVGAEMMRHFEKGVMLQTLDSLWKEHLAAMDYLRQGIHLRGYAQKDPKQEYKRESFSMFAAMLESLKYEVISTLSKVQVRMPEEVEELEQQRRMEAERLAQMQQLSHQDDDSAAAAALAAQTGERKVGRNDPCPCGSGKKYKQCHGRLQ

[2] = molecular target: T1, Ubiquitin-activating enzyme e1, putative (Leishmania donovani (strain BPK282A1)) (UniProt E9BSI1); test: Leishmania donovani Ubiquitin Activating Enzyme (LdE1); assay type: functional; settings: 30 µM
T1 sequence (whole entry): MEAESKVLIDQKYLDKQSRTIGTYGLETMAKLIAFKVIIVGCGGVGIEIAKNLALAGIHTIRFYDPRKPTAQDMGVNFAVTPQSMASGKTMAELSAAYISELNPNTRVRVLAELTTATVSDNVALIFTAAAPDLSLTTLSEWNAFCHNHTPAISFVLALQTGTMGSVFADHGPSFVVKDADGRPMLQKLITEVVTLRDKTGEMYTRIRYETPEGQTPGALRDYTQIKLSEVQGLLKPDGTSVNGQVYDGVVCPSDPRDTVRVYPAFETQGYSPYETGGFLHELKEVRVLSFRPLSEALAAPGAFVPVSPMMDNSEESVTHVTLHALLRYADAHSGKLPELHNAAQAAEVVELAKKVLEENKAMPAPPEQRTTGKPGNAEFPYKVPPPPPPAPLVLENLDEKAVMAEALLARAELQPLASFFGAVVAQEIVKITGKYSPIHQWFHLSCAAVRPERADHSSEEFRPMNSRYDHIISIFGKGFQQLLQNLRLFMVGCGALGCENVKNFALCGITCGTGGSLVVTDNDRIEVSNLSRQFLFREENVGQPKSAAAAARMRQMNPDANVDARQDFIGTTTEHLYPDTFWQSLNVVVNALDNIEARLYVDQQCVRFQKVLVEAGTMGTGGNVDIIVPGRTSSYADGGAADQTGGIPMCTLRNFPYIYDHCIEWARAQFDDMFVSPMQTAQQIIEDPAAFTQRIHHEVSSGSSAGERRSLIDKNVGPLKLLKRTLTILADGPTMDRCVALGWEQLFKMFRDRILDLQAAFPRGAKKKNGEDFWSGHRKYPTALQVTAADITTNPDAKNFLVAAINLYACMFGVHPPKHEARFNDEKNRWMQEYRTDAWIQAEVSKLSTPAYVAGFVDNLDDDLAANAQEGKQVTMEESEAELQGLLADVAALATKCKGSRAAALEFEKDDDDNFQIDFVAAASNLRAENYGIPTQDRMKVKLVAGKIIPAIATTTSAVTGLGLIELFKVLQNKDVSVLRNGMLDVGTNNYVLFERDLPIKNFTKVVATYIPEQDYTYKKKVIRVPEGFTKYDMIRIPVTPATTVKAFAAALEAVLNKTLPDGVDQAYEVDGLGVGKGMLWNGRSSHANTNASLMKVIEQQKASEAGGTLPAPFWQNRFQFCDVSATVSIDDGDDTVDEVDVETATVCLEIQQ

[3] = molecular target: Sialic acid-binding Ig-like lectin 9 (Homo sapiens) (UniProt Q9Y336); test: Hs-Siglec9 ALPHAscreen SOP 20170721; settings: 10 µM
Sialic acid-binding Ig-like lectin 9 (Homo sapiens), sequence (Q9Y336 whole entry): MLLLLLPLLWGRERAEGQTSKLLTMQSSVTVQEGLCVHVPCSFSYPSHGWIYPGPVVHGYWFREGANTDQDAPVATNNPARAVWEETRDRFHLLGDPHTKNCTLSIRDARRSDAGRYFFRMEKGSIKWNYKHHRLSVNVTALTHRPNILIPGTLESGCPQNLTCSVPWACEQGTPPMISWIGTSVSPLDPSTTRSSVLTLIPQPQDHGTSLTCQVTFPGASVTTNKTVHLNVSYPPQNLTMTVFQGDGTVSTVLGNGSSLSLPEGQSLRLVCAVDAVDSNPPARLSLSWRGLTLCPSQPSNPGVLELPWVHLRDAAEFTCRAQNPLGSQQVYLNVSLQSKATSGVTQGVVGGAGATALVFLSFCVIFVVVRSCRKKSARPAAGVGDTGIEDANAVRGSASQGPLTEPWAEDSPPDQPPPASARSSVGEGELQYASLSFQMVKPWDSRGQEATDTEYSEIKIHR

Trypanosoma cruzi = test: Trypanosoma cruzi phosphomannomutase and mannose-1-phosphate guanylyltransferase assay; assay type: functional; settings: 10 µM
[4] = molecular target: T2, Arginase-2, mitochondrial (Homo sapiens) (UniProt P78540); test: in vitro enzyme assay to detect the production of urea directly proportional to the activity of Arginase II; assay type: functional; settings: 33.3 µM; note: in the data most compounds retested in dose-response had high values
T2 sequence (whole entry): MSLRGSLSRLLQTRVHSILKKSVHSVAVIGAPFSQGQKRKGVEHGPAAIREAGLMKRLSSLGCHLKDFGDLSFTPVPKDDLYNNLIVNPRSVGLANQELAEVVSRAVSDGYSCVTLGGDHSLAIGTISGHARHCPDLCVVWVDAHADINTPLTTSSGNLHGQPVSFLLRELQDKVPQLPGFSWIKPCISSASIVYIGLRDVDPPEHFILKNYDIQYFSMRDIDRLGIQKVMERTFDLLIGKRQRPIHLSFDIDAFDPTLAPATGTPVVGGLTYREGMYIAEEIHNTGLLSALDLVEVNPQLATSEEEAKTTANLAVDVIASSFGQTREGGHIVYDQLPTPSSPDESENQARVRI

[5] = molecular target: T3, Proteasome subunit beta (Trypanosoma cruzi) (UniProt O96673); test: Trypanosoma cruzi proteasome chymotrypsin-like activity (TcProtChymo) assay.; note: in the data most compounds retested in dose-response had high values; assay type: functional; settings: 9.37 µM
T3 sequence (whole entry): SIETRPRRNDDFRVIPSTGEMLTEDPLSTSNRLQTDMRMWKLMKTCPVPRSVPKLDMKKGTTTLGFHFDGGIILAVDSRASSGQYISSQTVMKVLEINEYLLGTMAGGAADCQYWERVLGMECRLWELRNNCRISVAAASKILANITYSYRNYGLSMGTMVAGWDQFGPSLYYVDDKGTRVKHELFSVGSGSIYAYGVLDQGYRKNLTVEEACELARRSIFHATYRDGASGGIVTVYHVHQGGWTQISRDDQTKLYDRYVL

Homo sapiens = species on record: Homo sapiens; test: To identify inhibition of the IFN signalling (Jak-Stat) pathway via expression of an eGFP reporter gene under the control of an IFN-stimulated response element (ISRE) containing MxA promoter.; assay type: functional; settings: 30 µM
[6] = molecular target: T4, Tyrosyl-tRNA synthetase, putative (Trypanosoma cruzi (strain CL Brener)) (UniProt Q4DSP6); test: Trypanosoma cruzi tyrosyl tRNA synthetase (TcYRS) _High Tyrosine SOP; assay type: functional; settings: 30 µM; note: in the data most compounds retested in dose-response had high values
T4 sequence (whole entry): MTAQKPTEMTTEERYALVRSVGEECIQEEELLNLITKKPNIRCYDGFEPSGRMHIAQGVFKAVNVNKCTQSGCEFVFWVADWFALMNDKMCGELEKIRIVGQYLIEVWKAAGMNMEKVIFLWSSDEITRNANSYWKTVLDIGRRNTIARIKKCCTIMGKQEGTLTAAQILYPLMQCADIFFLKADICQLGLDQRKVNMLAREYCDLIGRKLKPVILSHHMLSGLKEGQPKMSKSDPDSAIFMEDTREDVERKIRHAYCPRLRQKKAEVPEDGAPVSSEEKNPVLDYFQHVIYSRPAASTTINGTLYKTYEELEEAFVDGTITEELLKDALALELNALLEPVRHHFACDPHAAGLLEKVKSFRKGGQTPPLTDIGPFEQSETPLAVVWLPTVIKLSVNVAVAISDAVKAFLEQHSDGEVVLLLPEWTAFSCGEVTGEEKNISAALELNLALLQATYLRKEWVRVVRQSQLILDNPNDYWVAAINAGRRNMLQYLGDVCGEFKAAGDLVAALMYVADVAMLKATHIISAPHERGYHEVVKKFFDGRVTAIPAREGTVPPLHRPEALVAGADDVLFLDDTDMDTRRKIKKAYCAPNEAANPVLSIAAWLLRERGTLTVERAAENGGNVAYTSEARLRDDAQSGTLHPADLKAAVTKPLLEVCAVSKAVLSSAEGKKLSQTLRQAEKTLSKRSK

[7] = molecular target: T4, Tyrosyl-tRNA synthetase, putative (Trypanosoma cruzi (strain CL Brener)); test: Trypanosoma cruzi tyrosyl tRNA synthetase (TcYRS) SOP; assay type: functional; settings: 30 µM
[8] = molecular target: Chromo domain-containing protein 1 (Saccharomyces cerevisiae (strain ATCC 204508 / S288c) (Baker's yeast)) (UniProt P32657); test: ScCHD-1 Enzyme Inhibition Assay; assay type: functional; settings: 30 µM; note: in the data most compounds retested in dose-response had high values
Chromo domain-containing protein 1 (Saccharomyces cerevisiae (strain ATCC 204508 / S288c) (Baker's yeast)), sequence (P32657 whole entry, the tested form may be a part): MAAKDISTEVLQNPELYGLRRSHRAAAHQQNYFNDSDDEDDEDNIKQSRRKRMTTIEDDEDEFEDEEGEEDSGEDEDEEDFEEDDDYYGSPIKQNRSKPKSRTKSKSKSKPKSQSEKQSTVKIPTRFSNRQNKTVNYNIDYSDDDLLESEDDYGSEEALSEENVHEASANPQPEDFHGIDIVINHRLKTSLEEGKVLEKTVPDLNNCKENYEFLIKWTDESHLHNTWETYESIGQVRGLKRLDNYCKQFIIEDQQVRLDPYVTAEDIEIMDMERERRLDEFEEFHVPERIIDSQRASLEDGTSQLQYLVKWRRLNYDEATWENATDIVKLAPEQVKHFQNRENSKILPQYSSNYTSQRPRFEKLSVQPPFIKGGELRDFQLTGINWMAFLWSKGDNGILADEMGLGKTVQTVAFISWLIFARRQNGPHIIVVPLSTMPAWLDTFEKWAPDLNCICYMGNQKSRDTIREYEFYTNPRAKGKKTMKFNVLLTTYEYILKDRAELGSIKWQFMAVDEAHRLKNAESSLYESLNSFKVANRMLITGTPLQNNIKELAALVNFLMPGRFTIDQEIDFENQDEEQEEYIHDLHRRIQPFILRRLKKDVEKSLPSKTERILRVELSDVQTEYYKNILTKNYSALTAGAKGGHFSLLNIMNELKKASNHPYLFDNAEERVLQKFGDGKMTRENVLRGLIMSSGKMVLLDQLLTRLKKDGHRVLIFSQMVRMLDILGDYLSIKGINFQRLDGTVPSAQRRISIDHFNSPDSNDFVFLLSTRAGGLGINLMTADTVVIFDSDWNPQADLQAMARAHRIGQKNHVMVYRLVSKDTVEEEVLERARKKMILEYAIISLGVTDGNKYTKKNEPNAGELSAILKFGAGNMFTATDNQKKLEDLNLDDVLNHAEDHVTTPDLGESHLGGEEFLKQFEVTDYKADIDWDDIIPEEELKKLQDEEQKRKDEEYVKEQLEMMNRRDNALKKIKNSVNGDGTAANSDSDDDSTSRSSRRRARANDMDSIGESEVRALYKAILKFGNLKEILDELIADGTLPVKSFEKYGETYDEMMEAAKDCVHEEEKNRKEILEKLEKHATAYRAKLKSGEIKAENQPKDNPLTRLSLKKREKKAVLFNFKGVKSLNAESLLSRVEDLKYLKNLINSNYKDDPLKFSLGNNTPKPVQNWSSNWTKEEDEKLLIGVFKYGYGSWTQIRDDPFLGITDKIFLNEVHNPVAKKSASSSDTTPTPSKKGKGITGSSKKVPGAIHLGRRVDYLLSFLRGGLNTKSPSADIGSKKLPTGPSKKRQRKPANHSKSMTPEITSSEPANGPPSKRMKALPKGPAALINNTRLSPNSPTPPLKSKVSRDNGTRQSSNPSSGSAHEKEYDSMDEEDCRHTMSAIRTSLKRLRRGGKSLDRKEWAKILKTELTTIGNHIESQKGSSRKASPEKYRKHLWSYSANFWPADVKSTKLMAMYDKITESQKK

| Compound | Percent Effect [1] [%] | Percent Effect [2] [%] | Percent Effect [3] [%] | Percent Effect (Trypanosoma cruzi) [%] | Percent Effect [4] [%] | Percent Effect [5] [%] | Percent Effect (Homo sapiens) [%] | Percent Effect [6] [%] | Percent Effect [7] [%] | Percent Effect [8] [%] |
| --- | --- | --- | --- | --- | --- | --- | --- | --- | --- | --- |
| Cn1cnc2c1CCN(CCS(=O)(=O)c1ccccc1)C2 | -3.11 | 2.67 | 3.94 | 2.21 | -5.32 | 3.48 | 20.9 | 0.526 | 5.13 | -6.73 |
| O=C(c1ccncc1)N1CCC2(CC1)CC(Oc1cccnc1)CO2 (stereo not given) | -6.1 | -16.9 | 6.5 | 2.43 | -2.02 | 5.91 | -1.58 | 3.68 | 2.56 | -0.282 |
| Cc1nc(C)n(CC2CCCN2Cc2cn3ccsc3n2)n1 (stereo not given) | 1.01 | 12.8 | -7.58 | -2.72 | -1.23 | 19 | 27.5 | 3.35 | 13.2 | -5.22 |
| Cc1cc(C(=O)NCc2ccc(N3CCCC(C(N)=O)C3)cc2)no1 (stereo not given) | -3.67 | 10.7 | 2.55 | 3.01 | 4.88 | 11.1 | 3.86 | 2.63 | 5.13 | -7.24 |
| CCC1c2ccsc2CCN1C(=O)NCc1ccccn1 (stereo not given) | -3.49 | 20.5 | -10.3 | 4.6 | 4.1 | 10.2 | 10.8 | 5.26 | 22.9 | -7.76 |
| Cc1n[nH]c(=O)c2c(NC(=O)CN3CCC(O)CC3)oc(C)c12 | -1.08 | 10.3 | -12.1 | -8.17 | 0.41 | 19.4 | 21.8 | 4.31 | 10.8 | -5.11 |
| CN(C)CCN1CCC2(CCN(C(=O)c3ccc(F)cc3)CC2)C1=O | -1.6 | 14.3 | -0.427 | -5.44 | 2.28 | 16.7 | 12.2 | 10.6 | 12.5 | -6.97 |
| Cc1cccnc1C(=O)N1CCCCC1c1[nH]ncc1S(C)(=O)=O (stereo not given) | -3.04 | 6.67 | 0.367 | -1.97 | 6.64 | 4.76 | 0.716 | 7.41 | 7.5 | -19.6 |
| COC(=O)C1CCN(C(=O)c2ccc(N(C)S(C)(=O)=O)c(C)c2)CC1 | -3.72 | -2.7 | -4.09 | -31.3 | -1.75 | 13.7 | -11.3 | 2.66 | 2.44 | 3.29 |
| Cn1cnc2c1CCN(Cc1csc(-c3ccsc3)n1)C2 | -0.725 | 0 | -11.7 | -1.41 | 3.69 | 13.2 | 27.3 | 11 | 13.2 | 25 |
| CC(C)c1nnc2n1CCN(C(=O)c1ccnc(N(C)C)c1)C2 | -5.81 | 10.7 | 7.33 | 0 | -5.76 | 16.9 | -3.26 | 3.68 | 10.3 | -12.4 |
